Reference: the supplement of paper PMC10849652
About 8,800 targets were measured; listed, in parts, are those with a hit and a random draw of the rest. About 0.5% of all pairs of compound and target were hits.

Columns and labels:
Assay in all cases: log2 fold change, soluble protein after heating vs DMSO (PISA); higher = thermal stabilisation; K562 lysate, 10 uM; active = over 0.2 and 3.5 SD of the protein, either way, in both replicates (recomputed)
alvocidib = compound: CN1CC[C@H](c2c(O)cc(O)c3c(=O)cc(-c4ccccc4Cl)oc23)[C@H](O)C1 [alvocidib]
Outline: (§1)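 Values give the log-two fold change in thermal stability against solvent controls, from duplicates. Crude K562 extract at 1 mg/mL protein, made by dounce homogenisation in PBS pH 7.4 with 1 mM MgCl2, was treated with 10 μM compound for 30 min. After 3 min heating across 48°C-58°C, aliquots were pooled, adjusted to 0.5% NP-40 at 4°C and centrifuged at 21,000xg for 90 min. The supernatant was measured by TMTpro 16plex LC-MS/MS with channel sums equalised.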

Tubastatin A = compound: CN1CCc2c(c3ccccc3n2Cc2ccc(C(=O)NO)cc2)C1 [Tubastatin A]
Outline: as §1

[1] = compound: CNC(=O)C1=CC=CC=C1NC2=NC(=NC=C2Cl)NC3=C(C=C(C=C3)N4CCOCC4)OC
Outline: as §1

defactinib = compound: CNC(=O)c1ccc(Nc2ncc(C(F)(F)F)c(NCc3nccnc3N(C)S(C)(=O)=O)n2)cc1 [defactinib]
Outline: as §1

[2] = compound: CNc1nc(-c2ccc3c(N)n[nH]c3c2)cc(N2C[C@@H](C(=O)NC3CCCCC3)CC[C@H]2C)n1
Outline: as §1

encorafenib = compound: COC(=O)N[C@@H](C)CNc1nccc(-c2cn(C(C)C)nc2-c2cc(Cl)cc(NS(C)(=O)=O)c2F)n1 [encorafenib]
Outline: as §1

[3] = compound: COC(=O)[C@H](CCSC)NC(=O)C1=C(C=C(C=C1)NC[C@H](CS)N)C2=CC=CC=C2
Outline: as §1

alisertib = compound: COc1cc(Nc2ncc3c(n2)-c2ccc(Cl)cc2C(c2c(F)cccc2OC)=NC3)ccc1C(=O)O [alisertib]
Outline: as §1

[4] = compound: COc1cc2nc(-c3cc(F)ccc3O)nc(N[C@@H]3CNC[C@H]3C(C)(C)O)c2cc1OC
Outline: as §1

gefitinib = compound: COc1cc2ncnc(Nc3ccc(F)c(Cl)c3)c2cc1OCCCN1CCOCC1 [gefitinib]
Outline: as §1

lapatinib = compound: CS(=O)(=O)CCNCc1ccc(-c2ccc3ncnc(Nc4ccc(OCc5cccc(F)c5)c(Cl)c4)c3c2)o1 [lapatinib]
Outline: as §1

pictilisib = compound: CS(=O)(=O)N1CCN(Cc2cc3nc(-c4cccc5[nH]ncc45)nc(N4CCOCC4)c3s2)CC1 [pictilisib]
Outline: as §1

crizotinib = compound: C[C@@H](Oc1cc(-c2cnn(C3CCNCC3)c2)cnc1N)c1c(Cl)ccc(F)c1Cl [crizotinib]
Outline: as §1

[5] = compound: C[C@H](C1=CC=C(C=C1)C(=O)NC2=C3C=CNC3=NC=C2)N
Outline: as §1

duvelisib = compound: C[C@H](Nc1ncnc2nc[nH]c12)c1cc2cccc(Cl)c2c(=O)n1-c1ccccc1 [duvelisib]
Outline: as §1

gandotinib = compound: Cc1cc(Nc2cc(CN3CCOCC3)c3nc(C)c(Cc4ccc(Cl)cc4F)n3n2)n[nH]1 [gandotinib]
Outline: as §1

tozasertib = compound: Cc1cc(Nc2cc(N3CCN(C)CC3)nc(Sc3ccc(NC(=O)C4CC4)cc3)n2)n[nH]1 [tozasertib]
Outline: as §1

doramapimod = compound: Cc1ccc(-n2nc(C(C)(C)C)cc2NC(=O)Nc2ccc(OCCN3CCOCC3)c3ccccc23)cc1 [doramapimod]
Outline: as §1

bafetinib = compound: Cc1ccc(NC(=O)c2ccc(CN3CC[C@H](N(C)C)C3)c(C(F)(F)F)c2)cc1Nc1nccc(-c2cncnc2)n1 [bafetinib]
Outline: as §1

[6] = compound: Cc1cccc(CC(=O)N2CCc3c2ccc(-c2cn(C)c4ncnc(N)c24)c3F)n1
Outline: as §1

Measured: log2 fold change

PPP3CA isoform 2 (UniProt Q08209)
inactive: alvocidib 0.043 | Tubastatin A 0.017 | [1] 0.033 | defactinib 0.101 | [2] 0.01 | encorafenib 0.023 | [3] 0 | alisertib 0.061 | [4] -0.001 | gefitinib 0.09 | lapatinib -0.008 | pictilisib 0.085 | crizotinib 0.048 | [5] 0.075 | duvelisib 0.008 | gandotinib -0.099 | tozasertib -0.068 | doramapimod -0.006 | bafetinib -0.026 | [6] -0.091

PCBP3 (UniProt P57721)
inactive: alvocidib -0.015 | Tubastatin A 0.005 | [1] 0.022 | defactinib -0.039 | [2] 0.042 | encorafenib -0.006 | [3] -0.023 | alisertib 0.019 | [4] 0.015 | gefitinib -0.023 | lapatinib -0.031 | pictilisib -0.035 | crizotinib 0.002 | [5] -0.067 | duvelisib -0.014 | gandotinib 0.028 | tozasertib 0.001 | doramapimod 0.014 | bafetinib -0.03 | [6] 0.026

PPP4R2 (UniProt Q9NY27)
Sequence of UniProt Q9NY27 (Q9NY27 whole entry, looked up): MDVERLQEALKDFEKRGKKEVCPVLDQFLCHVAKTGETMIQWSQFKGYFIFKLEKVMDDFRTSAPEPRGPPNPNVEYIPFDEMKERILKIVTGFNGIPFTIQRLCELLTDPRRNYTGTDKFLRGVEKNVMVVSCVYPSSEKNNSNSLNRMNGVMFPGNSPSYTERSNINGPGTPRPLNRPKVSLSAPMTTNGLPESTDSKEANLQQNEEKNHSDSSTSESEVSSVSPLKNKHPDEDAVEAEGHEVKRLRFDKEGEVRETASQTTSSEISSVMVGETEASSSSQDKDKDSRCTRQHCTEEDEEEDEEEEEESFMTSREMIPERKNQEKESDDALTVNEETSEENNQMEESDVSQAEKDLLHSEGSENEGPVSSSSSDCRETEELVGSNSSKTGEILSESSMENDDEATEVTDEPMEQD
inactive: alvocidib 0.021 | Tubastatin A 0.013 | [1] 0.018 | defactinib 0.015 | [2] 0.014 | encorafenib 0.025 | [3] -0.014 | alisertib -0.058 | [4] -0.002 | gefitinib -0.01 | lapatinib 0.057 | pictilisib -0.003 | crizotinib 0.023 | [5] 0.159 | duvelisib 0.003 | gandotinib -0.011 | tozasertib -0.007 | doramapimod -0.022 | bafetinib 0.021 | [6] -0.048

PRKRA (UniProt O75569)
inactive: alvocidib 0.024 | Tubastatin A -0.254 | [1] 0.028 | defactinib 0.02 | [2] -0.009 | encorafenib -0.001 | [3] 0.146 | alisertib -0.019 | [4] -0.004 | gefitinib -0.006 | lapatinib 0.01 | pictilisib -0.003 | crizotinib -0.021 | [5] -0.017 | duvelisib 0 | gandotinib -0.094 | tozasertib -0.005 | doramapimod -0.01 | bafetinib -0.003 | [6] 0.032

PMS2 (UniProt P54278)
Sequence of UniProt P54278 (P54278 whole entry, looked up): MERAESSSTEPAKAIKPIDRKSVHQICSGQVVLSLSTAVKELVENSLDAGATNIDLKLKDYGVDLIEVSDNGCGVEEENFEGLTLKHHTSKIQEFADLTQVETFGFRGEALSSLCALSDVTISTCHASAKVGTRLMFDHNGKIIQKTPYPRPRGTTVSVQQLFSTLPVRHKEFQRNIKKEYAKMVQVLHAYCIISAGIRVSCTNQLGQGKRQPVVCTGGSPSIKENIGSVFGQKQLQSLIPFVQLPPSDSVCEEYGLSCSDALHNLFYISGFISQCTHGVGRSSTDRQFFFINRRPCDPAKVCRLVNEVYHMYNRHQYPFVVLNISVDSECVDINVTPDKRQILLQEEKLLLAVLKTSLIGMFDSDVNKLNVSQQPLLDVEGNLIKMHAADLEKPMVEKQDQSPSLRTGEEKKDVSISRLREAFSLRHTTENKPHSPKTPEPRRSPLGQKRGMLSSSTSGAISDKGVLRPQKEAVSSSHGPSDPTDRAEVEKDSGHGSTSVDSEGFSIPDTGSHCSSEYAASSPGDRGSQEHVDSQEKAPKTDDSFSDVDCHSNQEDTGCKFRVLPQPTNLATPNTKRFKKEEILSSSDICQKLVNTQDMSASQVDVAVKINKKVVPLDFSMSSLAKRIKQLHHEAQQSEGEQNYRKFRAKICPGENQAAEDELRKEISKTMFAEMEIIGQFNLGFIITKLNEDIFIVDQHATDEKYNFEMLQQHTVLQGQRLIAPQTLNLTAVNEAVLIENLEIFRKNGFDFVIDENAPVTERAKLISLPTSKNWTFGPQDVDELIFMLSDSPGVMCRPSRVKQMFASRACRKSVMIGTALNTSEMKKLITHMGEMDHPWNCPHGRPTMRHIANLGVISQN
inactive: alvocidib -0.001 | Tubastatin A -0.129 | [1] 0.03 | defactinib 0.021 | [2] 0.103 | encorafenib 0.038 | [3] 0.089 | alisertib 0.009 | [4] 0.02 | gefitinib 0.024 | lapatinib 0.016 | pictilisib 0.021 | crizotinib -0.038 | [5] -0.036 | duvelisib 0 | gandotinib -0.064 | tozasertib -0.014 | doramapimod -0.038 | bafetinib 0.021 | [6] 0.037

PLEKHO2 (UniProt Q8TD55)
Sequence of UniProt Q8TD55 (Q8TD55 whole entry, looked up): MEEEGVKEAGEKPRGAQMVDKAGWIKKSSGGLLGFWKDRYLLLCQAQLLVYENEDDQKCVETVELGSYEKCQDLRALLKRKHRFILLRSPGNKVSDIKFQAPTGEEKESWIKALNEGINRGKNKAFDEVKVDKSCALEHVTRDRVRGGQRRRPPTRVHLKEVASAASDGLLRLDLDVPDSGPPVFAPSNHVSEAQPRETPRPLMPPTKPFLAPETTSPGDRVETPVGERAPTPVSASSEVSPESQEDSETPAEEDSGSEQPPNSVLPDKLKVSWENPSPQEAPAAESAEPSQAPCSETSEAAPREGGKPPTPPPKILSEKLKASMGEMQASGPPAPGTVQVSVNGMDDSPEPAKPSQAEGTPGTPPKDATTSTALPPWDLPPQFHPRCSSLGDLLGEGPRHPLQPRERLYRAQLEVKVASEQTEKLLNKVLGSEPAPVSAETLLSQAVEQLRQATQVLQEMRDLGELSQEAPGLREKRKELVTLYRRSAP
inactive: alvocidib -0.067 | Tubastatin A -0.228 | [1] 0.281 | defactinib -0.001 | [2] -0.106 | encorafenib 0.007 | [3] 0.054 | alisertib -0.004 | [4] 0 | gefitinib 0.043 | lapatinib 0.045 | pictilisib 0.184 | crizotinib 0.057 | [5] 0.039 | duvelisib 0.062 | gandotinib -0.018 | tozasertib -0.137 | doramapimod 0.005 | bafetinib -0.193 | [6] 0.07

PRKD2 isoform 3 (UniProt Q9BZL6)
inactive: alvocidib 0.01 | Tubastatin A -0.145 | [1] -0.125 | defactinib 0.24 | [2] 0.024 | encorafenib 0.091 | [3] -0.001 | alisertib -0.028 | [4] 0.238 | gefitinib -0.165 | lapatinib 0.087 | pictilisib -0.009 | crizotinib -0.043 | [5] -0.047 | duvelisib 0.05 | gandotinib -0.15 | tozasertib 0.019 | doramapimod -0.002 | bafetinib 0.02 | [6] -0.01

PRMT7 (UniProt Q9NVM4)
Sequence of UniProt Q9NVM4 (Q9NVM4 whole entry, looked up): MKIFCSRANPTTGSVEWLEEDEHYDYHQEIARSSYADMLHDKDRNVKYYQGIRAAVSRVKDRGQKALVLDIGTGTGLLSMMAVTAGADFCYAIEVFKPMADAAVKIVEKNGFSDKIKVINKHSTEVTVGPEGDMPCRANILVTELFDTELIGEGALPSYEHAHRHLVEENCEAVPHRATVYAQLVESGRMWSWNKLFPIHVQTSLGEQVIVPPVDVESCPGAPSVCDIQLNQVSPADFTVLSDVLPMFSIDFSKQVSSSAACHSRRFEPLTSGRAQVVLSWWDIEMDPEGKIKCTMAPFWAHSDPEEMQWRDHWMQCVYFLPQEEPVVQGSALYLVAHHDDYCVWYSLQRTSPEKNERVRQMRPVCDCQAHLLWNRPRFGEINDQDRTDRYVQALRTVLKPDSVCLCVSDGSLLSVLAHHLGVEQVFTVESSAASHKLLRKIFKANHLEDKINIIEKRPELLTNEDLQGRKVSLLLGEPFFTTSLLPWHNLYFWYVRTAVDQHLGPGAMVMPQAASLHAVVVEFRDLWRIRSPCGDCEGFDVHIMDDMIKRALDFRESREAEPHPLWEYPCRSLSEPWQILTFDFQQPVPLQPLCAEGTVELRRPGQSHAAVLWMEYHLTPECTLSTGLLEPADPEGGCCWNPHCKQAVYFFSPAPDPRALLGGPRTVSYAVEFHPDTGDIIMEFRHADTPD
inactive: alvocidib 0.017 | Tubastatin A -0.069 | [1] 0.024 | defactinib -0.047 | [2] 0.002 | encorafenib 0.012 | alisertib -0.015 | [4] 0.007 | gefitinib 0 | lapatinib -0.006 | pictilisib 0 | crizotinib 0.025 | [5] -0.014 | duvelisib 0.035 | gandotinib -0.045 | tozasertib 0.039 | doramapimod -0.025 | bafetinib -0.01 | [6] -0.008
active: [3] 0.286

PCF11 (UniProt O94913)
Sequence of UniProt O94913 (O94913 whole entry, looked up): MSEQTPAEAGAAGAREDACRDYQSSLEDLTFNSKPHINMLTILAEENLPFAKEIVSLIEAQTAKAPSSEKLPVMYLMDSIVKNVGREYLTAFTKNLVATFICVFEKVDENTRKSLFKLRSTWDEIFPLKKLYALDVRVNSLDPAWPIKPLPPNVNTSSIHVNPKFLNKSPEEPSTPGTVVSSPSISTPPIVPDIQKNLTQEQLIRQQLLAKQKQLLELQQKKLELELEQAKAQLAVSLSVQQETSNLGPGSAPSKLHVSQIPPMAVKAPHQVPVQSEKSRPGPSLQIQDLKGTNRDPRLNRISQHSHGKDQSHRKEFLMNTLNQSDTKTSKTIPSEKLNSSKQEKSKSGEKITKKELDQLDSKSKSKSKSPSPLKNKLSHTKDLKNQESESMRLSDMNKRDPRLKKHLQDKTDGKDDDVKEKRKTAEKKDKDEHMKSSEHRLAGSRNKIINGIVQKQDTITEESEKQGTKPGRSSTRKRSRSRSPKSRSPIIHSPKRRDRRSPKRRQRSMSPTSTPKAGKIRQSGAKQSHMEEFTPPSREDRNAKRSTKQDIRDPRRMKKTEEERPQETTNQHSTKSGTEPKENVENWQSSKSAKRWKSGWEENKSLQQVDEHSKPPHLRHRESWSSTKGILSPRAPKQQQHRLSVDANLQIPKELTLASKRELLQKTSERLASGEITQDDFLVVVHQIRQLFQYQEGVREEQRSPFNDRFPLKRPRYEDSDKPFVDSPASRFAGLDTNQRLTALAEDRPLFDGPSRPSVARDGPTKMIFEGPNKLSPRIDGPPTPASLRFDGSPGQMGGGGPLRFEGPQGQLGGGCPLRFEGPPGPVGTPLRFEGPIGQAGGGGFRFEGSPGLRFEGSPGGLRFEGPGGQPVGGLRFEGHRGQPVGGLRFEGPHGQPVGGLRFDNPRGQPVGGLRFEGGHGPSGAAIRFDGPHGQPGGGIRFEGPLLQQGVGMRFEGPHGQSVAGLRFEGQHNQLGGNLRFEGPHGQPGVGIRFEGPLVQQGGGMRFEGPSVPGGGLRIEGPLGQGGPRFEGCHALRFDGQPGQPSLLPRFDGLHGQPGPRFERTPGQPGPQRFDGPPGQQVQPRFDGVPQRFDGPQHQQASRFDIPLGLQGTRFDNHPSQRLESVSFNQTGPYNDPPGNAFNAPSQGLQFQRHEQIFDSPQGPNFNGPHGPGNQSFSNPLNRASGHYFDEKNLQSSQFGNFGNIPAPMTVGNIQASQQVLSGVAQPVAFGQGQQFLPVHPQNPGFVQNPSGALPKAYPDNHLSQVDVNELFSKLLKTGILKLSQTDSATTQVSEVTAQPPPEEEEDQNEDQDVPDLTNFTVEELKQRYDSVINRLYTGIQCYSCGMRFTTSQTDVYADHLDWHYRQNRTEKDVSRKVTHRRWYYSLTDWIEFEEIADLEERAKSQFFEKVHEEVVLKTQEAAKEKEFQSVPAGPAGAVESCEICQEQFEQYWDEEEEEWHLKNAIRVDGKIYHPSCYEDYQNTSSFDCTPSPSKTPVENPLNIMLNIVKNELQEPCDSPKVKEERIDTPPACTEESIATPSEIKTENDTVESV
inactive: alvocidib -0.018 | Tubastatin A -0.12 | [1] 0.002 | defactinib 0.041 | [2] 0.078 | encorafenib 0.036 | [3] -0.021 | alisertib 0.009 | [4] 0.042 | gefitinib 0.002 | lapatinib -0.017 | pictilisib -0.014 | crizotinib -0.018 | [5] 0.058 | duvelisib 0.005 | gandotinib -0.086 | tozasertib -0.004 | doramapimod -0.031 | bafetinib -0.021 | [6] -0.017

PRIM1 (UniProt P49642)
inactive: alvocidib 0 | Tubastatin A -0.11 | [1] 0.023 | defactinib -0.012 | [2] 0.033 | encorafenib 0.052 | [3] 0.041 | alisertib -0.054 | [4] -0.019 | gefitinib -0.008 | lapatinib -0.02 | pictilisib 0.023 | crizotinib -0.064 | [5] 0.024 | duvelisib 0.004 | gandotinib -0.099 | tozasertib 0.027 | doramapimod -0.022 | bafetinib -0.077 | [6] 0.007

PMPCA (UniProt Q10713)
Sequence of UniProt Q10713 (Q10713 whole entry, looked up): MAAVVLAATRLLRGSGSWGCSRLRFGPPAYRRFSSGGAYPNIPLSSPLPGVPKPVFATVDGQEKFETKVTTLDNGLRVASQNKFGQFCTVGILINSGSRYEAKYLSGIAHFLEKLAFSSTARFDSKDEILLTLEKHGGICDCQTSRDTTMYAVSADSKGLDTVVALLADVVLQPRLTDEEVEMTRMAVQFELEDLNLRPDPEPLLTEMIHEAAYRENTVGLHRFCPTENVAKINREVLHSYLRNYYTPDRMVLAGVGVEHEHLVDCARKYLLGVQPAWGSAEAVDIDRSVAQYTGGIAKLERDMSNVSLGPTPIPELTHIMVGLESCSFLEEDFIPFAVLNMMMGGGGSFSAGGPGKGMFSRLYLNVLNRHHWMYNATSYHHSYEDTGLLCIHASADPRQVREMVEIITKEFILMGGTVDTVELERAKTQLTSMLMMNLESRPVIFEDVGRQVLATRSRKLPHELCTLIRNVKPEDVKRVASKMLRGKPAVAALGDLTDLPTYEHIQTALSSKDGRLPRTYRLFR
inactive: alvocidib -0.006 | Tubastatin A 0.049 | [1] -0.045 | defactinib 0.004 | [2] -0.004 | encorafenib 0.001 | [3] 0.04 | alisertib -0.03 | [4] 0.003 | gefitinib -0.02 | lapatinib -0.02 | pictilisib -0.043 | crizotinib -0.048 | [5] -0.053 | duvelisib 0.053 | gandotinib -0.004 | tozasertib 0.016 | doramapimod 0.079 | bafetinib 0.046 | [6] 0.025

PHGDH (UniProt O43175)
Sequence of UniProt O43175 (O43175 whole entry, looked up): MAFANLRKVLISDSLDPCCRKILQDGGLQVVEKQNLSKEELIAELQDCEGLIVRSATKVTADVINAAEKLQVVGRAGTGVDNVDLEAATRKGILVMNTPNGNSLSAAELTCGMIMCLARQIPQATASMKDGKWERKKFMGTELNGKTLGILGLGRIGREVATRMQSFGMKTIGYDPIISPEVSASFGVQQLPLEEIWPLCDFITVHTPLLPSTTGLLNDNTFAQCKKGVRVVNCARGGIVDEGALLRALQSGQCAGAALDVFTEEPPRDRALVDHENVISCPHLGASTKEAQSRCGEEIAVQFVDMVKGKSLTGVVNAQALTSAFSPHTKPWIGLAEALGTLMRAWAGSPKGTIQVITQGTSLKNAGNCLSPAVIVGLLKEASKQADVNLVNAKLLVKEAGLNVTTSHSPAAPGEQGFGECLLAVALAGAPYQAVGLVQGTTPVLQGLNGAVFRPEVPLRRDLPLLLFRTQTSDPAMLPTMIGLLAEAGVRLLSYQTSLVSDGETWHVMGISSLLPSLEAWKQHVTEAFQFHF
active: Tubastatin A -0.415 | [3] -0.439
inactive: alvocidib 0.028 | [1] -0.081 | defactinib 0.022 | [2] 0.018 | encorafenib 0.006 | alisertib 0.004 | [4] 0.006 | gefitinib -0.016 | lapatinib -0.053 | pictilisib 0.005 | crizotinib 0 | [5] 0.076 | duvelisib 0 | gandotinib -0.071 | tozasertib 0.019 | doramapimod -0.039 | bafetinib 0.032 | [6] -0.055

PHACTR4 isoform 2 (UniProt Q8IZ21)
active: [5] 0.764
inactive: alvocidib 0.209 | Tubastatin A 0.016 | [1] -0.024 | defactinib 0.012 | [2] 0.1 | encorafenib -0.01 | [3] -0.016 | alisertib -0.019 | [4] 0.004 | gefitinib -0.022 | lapatinib -0.015 | pictilisib -0.014 | crizotinib -0.005 | duvelisib 0 | gandotinib -0.121 | tozasertib -0.03 | doramapimod -0.003 | bafetinib 0.022 | [6] -0.196

PEF1 (UniProt Q9UBV8)
inactive: alvocidib 0.027 | Tubastatin A 0.097 | [1] 0.029 | defactinib 0.087 | [2] 0.029 | encorafenib 0.039 | [3] -0.034 | alisertib -0.017 | [4] 0.029 | gefitinib -0.02 | lapatinib 0.019 | pictilisib 0.041 | crizotinib -0.002 | [5] 0.051 | duvelisib -0.004 | gandotinib -0.055 | tozasertib 0.032 | doramapimod -0.01 | bafetinib -0.027 | [6] 0.051

PPFIA2 (UniProt O75334)
inactive: alvocidib -0.107 | Tubastatin A 0.021 | [1] 0.022 | defactinib -0.011 | [2] -0.026 | encorafenib -0.082 | [3] -0.029 | alisertib -0.007 | [4] 0.012 | gefitinib 0.057 | lapatinib -0.014 | pictilisib 0.031 | crizotinib -0.212 | duvelisib 0.001 | gandotinib 0.139 | tozasertib -0.028 | doramapimod 0.023 | bafetinib 0.019 | [6] 0.147
active: [5] -0.244

PTGES2 (UniProt Q9H7Z7)
active: lapatinib 0.637
inactive: alvocidib 0.015 | Tubastatin A -0.169 | [1] 0.122 | defactinib -0.075 | [2] 0.322 | encorafenib -0.127 | [3] 0.098 | alisertib -0.026 | [4] -0.248 | gefitinib 0.245 | pictilisib 0.153 | crizotinib -0.052 | [5] -0.013 | duvelisib 0.029 | gandotinib 0.236 | tozasertib 0.329 | doramapimod 0.341 | bafetinib 0.176 | [6] 0.009
